Tg IFNy HTS: inhibitors of Toxoplasma gondii growth with IFN-gamma. Toxoplasma gondii growth in IFN-gamma-treated host cells; stronger effect = lower value. activity change, negative = inhibition, % (concentration not given with the values). 69,000 tested, 3.8% active. AID 1259416; in the data active means activity change below about -70%, passing the limit was not always enough;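 further: host cells are HeLa cells infected with Toxoplasma gondii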
Numbers without * were called inactive; i = inactive. The full list was thinned out, with hits kept by preference.

SMILES	Tg IFNy HTS
O=C(COc1ccc(F)cc1)OCCN1CCOCC1	13
Cc1cccc(C(=O)N2CCc3c([nH]c4ccccc34)C2c2ccc(Cl)cc2)c1 (centres undefined)	-104*
CCN1c2cc(C)ccc2-n2cccc2C12CCN(S(=O)(=O)c1ccc(C(C)(C)C)cc1)CC2	9
O=C(COc1ccc(Cl)cc1)Nc1ccc(Cl)cn1	197
Cc1cnc(C)c(N2CCN(Cc3c(CO)cnc(C)c3O)CC2)n1	-4
O=C(c1ccc(Cn2cnnn2)cc1)N1CCOC(c2ccc(Cl)cc2)C1 (centres undefined)	-28
COc1ccc(C2N(c3ccc(C)cc3)CCN2c2ccc(C)cc2)cc1OC	54
CCO[C@H]1COC[C@@H]1NC(=O)Cc1c(C)[nH]c2ccccc12	5
COc1ccc(OS(=O)(=O)c2sc3ccc(Cl)cc3c2C)cc1	-104*
CCO[C@H]1COC[C@@H]1NC(=O)c1ccc2sc(N)nc2c1	1
Cc1[nH]ncc1C(=O)N1CCC2(CC1)COc1ccccc1S(=O)(=O)N(CC(C)C)C2	-48
CN(C)CC1CN(CC2CC2)Cc2nccn2C1 (centres undefined)	-5
Cc1cc(C)c(S(=O)(=O)NCc2cccnc2)cc1N(C)S(=O)(=O)c1ccccc1	9
O=C1[C@@H]2C[C@H](O)CCN2C(=O)CN1CCC(c1ccccc1)c1ccccc1	-33
CN1CCN(c2cc(-c3cccnc3)nc3ccccc23)CC1	-16
O=C1CCCC[C@]2(CN(C(=O)COc3cccc(F)c3)C[C@H]2c2ccccc2F)N1	-36
CCCN1C(=O)CCc2cc(NC(=O)C(CC)c3ccccc3)ccc21 (centres undefined)	-82*
CCCCCCSc1ncc(C#N)c(N)n1	-5
O=C(c1cn(-c2ccccc2)nn1)N(Cc1cnn(-c2ccccc2)c1)C1CC1	386
CC1CCN(c2cncnc2-n2cc(NC(=O)C3CCCC3)cn2)CC1	-36
CS(=O)(=O)c1ccc(C(=O)NCc2cnn3ccccc23)cc1	69
Cc1noc(C)c1NC(=O)Nc1ccc2c(c1)C(=O)N([C@H](C)CO)C[C@@H](C)[C@H](CN(C)S(=O)(=O)c1cccs1)OCCCC[C@@H](C)O2	90
CCOc1ccc(-c2nc3c(s2)CN(C(=O)Nc2ccc(C)c(C)c2)CC3)cc1	-106*
Cn1c(=O)oc2cc(S(=O)(=O)Nc3cccc(CCc4ccccn4)c3)ccc21	-58
CNC(=O)CC1CC2(CCN(S(=O)(=O)c3cccs3)CC2)c2ccccc21 (centres undefined)	-7
SMILES	Tg IFNy HTS
Cc1ccc(CN2CCCC3(COCCN(c4cnccn4)C3)C2)s1 (centres undefined)	-94*
CCc1cc(CN(C)C(=O)c2cc(-c3ccc(O)cc3)n[nH]2)on1	10
Cc1ccc(C2c3[nH]c4ccccc4c3CCN2C(=O)c2ccccc2Br)cc1 (centres undefined)	43
CN1CC[C@@]2(CN(S(=O)(=O)C3CC3)C[C@H]2c2ccccc2)C1=O	-5
CCNC(=O)c1ccc(N2CCN(Cc3ccc4c(c3)OCCO4)CC2)nc1	-3
C[C@H]1CN([C@@H](C)CO)C(=O)c2cccc(NS(=O)(=O)c3ccc(F)cc3)c2O[C@H]1CN(C)Cc1ccc(Cl)c(Cl)c1	-78*
CN1C(=O)CCc2cc(C(=O)N3CCCCC3)ccc21	24
COc1ccc(NC(=O)c2nnn(Cc3nc(-c4ccccc4)oc3C)c2C)cc1	-94*
COCCn1nnnc1C(c1cccs1)N1CCN(c2cc(C)ccc2C)CC1 (centres undefined)	-95*
CSCc1ccc(C(=O)N(C)Cc2cc(C(C)C)on2)o1	15
COc1ccc(-c2nc(CCNC(=O)c3cccs3)cs2)cc1OC	i
O=C(Nc1cnn(Cc2ccccc2F)c1)c1ccc(N2CCCCC2)cc1	-95*
COc1ccc(S(=O)(=O)N2CCc3nc(-c4ccc(C)cc4)sc3C2)cc1	-45
COCCN1CCC12CCN(Cc1cccs1)CC2	60
CC(C)Oc1ccc(NC(=O)c2nc3c(n2C(C)C)CCN(C(=O)c2ccccc2)C3)cc1	-89*
CCc1nc(C)cc(N2CCN(C(=O)C(c3ccc(F)cc3)N(C)C)CC2)n1 (centres undefined)	1
CCN(CC)c1ncnc2c1cnn2CC(=O)NCc1cc(F)cc(F)c1	32
COc1ccc(-c2nc(C)c(CCNC(=O)c3ccc([N+](=O)[O-])cc3)s2)cc1	i
CC(C)N1CCCn2c(nc(CNC(=O)c3cnn(C)c3)cc2=O)C1	5
O=S(=O)(NCCc1csc(-c2ccc(F)cc2)n1)c1cccc(F)c1	-15
COc1cc(NCC2(c3ccccc3)CCN(C)CC2)ncn1	-4
Cc1cc2cc(NC(=O)c3ccc(-n4cnnc4)cc3)cc(Cl)c2o1	-9
CN1C(=O)c2cc(NC(=O)Cc3cccs3)ccc2OC[C@H]2O[C@H](CC(=O)NCc3ccc(-c4ccccc4)cc3)CC[C@@H]21	-85*
O=C(Cc1ccc(Cl)cc1)N1CCN(S(=O)(=O)c2cc3c4c(c2)CCN4C(=O)CC3)CC1	38
CC(=O)Nc1ccc(-c2c(-c3ccccc3)ncn2CCc2cn[nH]c2)cc1	-1
SMILES	Tg IFNy HTS
NC(N)=NCCNS(=O)(=O)c1cccc2cnccc12	-49
Cn1c(Br)nc2ccccc21	11
CN(CCCc1cnn(C)c1)c1nc(-c2cccnc2)nc2c1cnn2C	-16
Cc1nnnn1-c1ccc(C(=O)N(C)Cc2ccccc2N2CCOCC2)cc1	9
O=C(Nc1cccc(Cn2cncn2)c1)c1cc(-c2ccccn2)nc2ccccc12	-29
O=C(CC1Nc2c3ccccc3nc(=S)n2C1=O)NCc1ccc2c(c1)OCO2 (centres undefined)	-9
Nc1ccc2c(c1)nc(CO)n2CCCO	24
Cn1cc(-c2nc(C3CCN(C(=O)c4cccnc4)CC3)cc3c2ncn3C)cn1	-2
CCN1Cc2ccccc2CC1C(=O)N(C)Cc1ccc2c(c1)OCO2 (centres undefined)	4
c1nc(NN2CCCCC2)c2sccc2n1	36
COc1ccccc1Nc1nc(-c2nnc(-c3ccccc3)o2)nc2ccccc12	-92*
COCCN1CCc2cc(C(=O)NC(C)C)c(N(C)C)nc2CC1	-1
Cc1ccc(-c2nc(Cn3c(=O)c4c(C)cc(C)nc4n(Cc4ccco4)c3=O)c(C)o2)cc1	-5
